Experimental findings from PubChem BioAssay (Tox21) are described below.

Assay [1] concerns the target Thyrotropin receptor (Homo sapiens) (UniProt P16473). Nature of the assay: qHTS assay to identify small molecule antagonists of the thyroid stimulating hormone receptor (TSHR) signaling pathway (AID 1259385; calls by dose curve; further: nearly all actives have a fitted effect of over 20% in size). In outline: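 Antagonist mode: compound-treated TSHR-expressing HEK293 cells were stimulated with 1.5 ng/mL TSH (final) in presence of Ro20-1724 for 30 min at RT. HTRF cAMP detection after 1 h; each compound tested at 15 concentrations, triplicate.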

A short description of assay [2]: qHTS assay to identify small molecule agonists of the estrogen receptor alpha (ER-alpha) signaling pathway in the presence of an antagonist - cell viability counter screen (AID 1259386).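 Further: series mostly up to about 92 µM; cells exposed to compounds for 22 h at 37 °C before the viability read; nearly all actives have a fitted effect of over 30% in size.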 Summed up:
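In this counter screen, compound effects on VM7Luc4E2 viability were tested in the presence of the antagonist ICI-182,780 at 10.0nM final. Compounds were dosed at 15 concentrations, exposure lasted 22hr, and the CellTiter-Fluor signal was read.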
(In general: Quantitative high-throughput screening tests each substance at several concentrations.)

Assay [3] concerns the target Progesterone receptor (Homo sapiens) (UniProt P06401). In words: qHTS assay to identify small molecule agonists of the progesterone receptor (PR) signaling pathway (AID 1346784; calls by dose curve; further: nearly all actives have a fitted effect of over 30% in size). Summed up: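 HEK 293T PR-UAS-bla reporter cells, 2% charcoal-stripped FBS; 6 hr settle at 37C/5% CO2, compound (DMSO) 16 hr, LiveBLAzer B/G FRET substrate 2 hr RT, fluorescence intensity read.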

For assay [4] the target is unchanged. Nature of the assay: qHTS assay to identify small molecule antagonists of the progesterone receptor (PR) signaling pathway (AID 1346795; active means well fitted inhibition curve with a large enough effect in the signal ratio in the repeat runs, not every such curve was filed as active; the % refers to the signal ratio; further: potency means the concentration at half of the fitted maximal effect). In outline: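 Beta-lactamase reporter, HEK293T PR-UAS-bla line; 2% charcoal-stripped FBS; 6 hr pre-incubation, 37C/5% CO2. Compound + R5020 1 nM final, 16 hr. LiveBLAzer B/G FRET substrate, 2 hr RT; fluorescence intensity read.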

Assay [5] can be described thus: qHTS assay to identify small molecule antagonists of the progesterone receptor (PR) signaling pathway - cell viability counter screen (AID 1346798). Further: series mostly up to about 92 µM; nearly all actives have a fitted effect of over 50% in size. In outline: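 Luminescence readout (CellTiter-Glo, 30 min, RT) of viability in PR-UAS-bla HEK293T cells exposed to compound and R5020 agonist for 16 hr at 37C, 5% CO2; run in the same wells as the beta-lactamase reporter read.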

The nature of assay [6]: qHTS assay to identify small molecule agonists of the progesterone receptor (PR) signaling pathway - cell viability counter screen (AID 1346799; calls by dose curve; further: nearly all actives have a fitted effect of over 45% in size). Summed up:
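HEK293T PR-UAS-bla, 3,000 cells/well, 2% charcoal-stripped FBS; 6 h settle, compound 16 h at 37C/5% CO2; LiveBLAzer 2 h RT, then CellTiter-Glo 30 min RT, luminescence read.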

Assay [7] in a line: qHTS assay to identify small molecule antagonists of the TGF-beta/Smad signaling pathway - cell viability counter screen (AID 1346824). Further: nearly all actives have a fitted effect of over 50% in size. In outline:
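Cytotoxicity counter-screen run in the same wells as the beta-lactamase Smad reporter read: CellTiter-Glo luminescence after 30 min at room temperature. HEK 293T SBE-bla cells had 5 hr compound exposure at 37 C with TGF-beta1 (0.25 ng/mL stock).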

A short description of assay [8]: qHTS assay to identify small molecule agonists of the TGF-beta/Smad signaling pathway - cell viability counter screen (AID 1346829). Further: top concentration of the series differs between compounds; nearly all actives have a fitted effect of over 45% in size. In outline: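 SBE-bla HEK 293T cells plated overnight, compound exposure 5 hr at 37 C. Viability read in the same wells by CellTiter-Glo luminescence after 30 min at room temperature, following the beta-lactamase read.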
The nature of assay [9]: qHTS assay to identify small molecule agonists of the TGF-beta/Smad signaling pathway (AID 1346859; active means well fitted activation curve with a large enough effect in the signal ratio in the repeat runs, not every such curve was filed as active; the % refers to the signal ratio; further: series mostly up to about 77 µM). In outline: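 Read-out: fluorescence at 460 and 530 nm (405 nm excitation) after a 2 hr room-temperature incubation with beta-lactamase FRET substrate. SBE-bla HEK 293T cells had been treated with test compounds for 5 hr at 37 C.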
Assay [10] deals with Thyrotropin-releasing hormone receptor (Homo sapiens) (UniProt P34981). Nature of the assay: qHTS assay to identify small molecule antagonists of the thyrotropin-releasing hormone receptor (TRHR) signaling pathway (AID 1346877; active means well fitted inhibition curve with a large enough effect in the repeat runs, not every such curve was filed as active; further: series mostly up to about 51 µM). In outline:
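Kinetic fluorescence (3 min, 1 s resolution) following stimulation with TRH at 1 nM final; HEK293 cells bearing human TRHR; 5 min compound preincubation at RT; concentration-response over 15 points, triplicates.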

The target is the same in assay [11]. Nature of the assay: qHTS assay to identify small molecule agonists of the thyrotropin-releasing hormone receptor (TRHR) signaling pathway (AID 1346891; calls by dose curve;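 further: HEK293 cells expressing TRHR with calcium dye readout; series mostly up to about 58 µM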). Summed up:
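HEK293/TRHR cells, 1500 per well, 18 h 37 °C; Ca dye 2 h 37 °C; pin-tool compound addition (agonist mode); kinetic fluorescence 3 min, 1 s reads; 15 concentrations, triplicate.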

Assay [12] in a line: Human pregnane X receptor (PXR) small molecule agonists, qHTS cell viability counter screen (AID 1346977). Further: nearly all actives have a fitted effect of over 50% in size. Summed up: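 Fluorescence read-out (CellTiter-Fluor) of viability in PXR-Luc HepG2 cells, multiplexed with the luciferase agonist read. Compounds in DMSO added after 5hr plating; 24hr total exposure at 37C, 5% CO2.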
Assay [13] is described as follows: Caspase-3/7 induction in HepG2 cells by small molecules, qHTS assay (AID 1346978). Further: nearly all actives have a fitted effect of over 15% in size. Summed up: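 Caspase-3/7 induction was measured by Caspase-Glo 3/7 luminescence (30 min, room temperature) after a 17 hr compound exposure of wild-type HepG2 cells seeded at 2,000 per well and pre-incubated 5 hr.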
A short description of assay [14]: Caspase-3/7 induction in CHO-K1 cells by small molecules, qHTS cell viability counter screen (AID 1346979). Further: nearly all actives have a fitted effect of over 35% in size. Summed up: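 CHO-K1 wt, 1,500 cells/well; 5hr pre-incubation 37C/5% CO2; compound pin transfer (DMSO); 16hr exposure; CellTiter-Fluor added, 1hr, fluorescence read.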
The nature of assay [15]: Caspase-3/7 induction in HepG2 cells by small molecules, qHTS cell viability counter screen (AID 1346981). Further: series mostly up to about 92 µM; nearly all actives have a fitted effect of over 30% in size. In outline:
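In this quantitative HTS counter screen, compounds delivered in DMSO were left on unmodified HepG2 cells for 16 hr at 37 C. Viability was then determined fluorometrically with CellTiter-Fluor, in parallel with caspase-3/7 induction in the same wells.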

Assay [16] has as its target Nuclear receptor subfamily 1 group I member 2 (Homo sapiens) (UniProt O75469). In words: Human pregnane X receptor (PXR) small molecule agonists, qHTS assay (AID 1346982). Further: nearly all actives have a fitted effect of over 35% in size. Further: potency means the concentration at half of the fitted maximal effect. Summed up: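 Reporter HepG2 cells expressing PXR-Luc are cultured in charcoal-stripped FBS (5%), treated with compounds for 24 hr at 37 C, and assayed by ONE-Glo luminescence after 30 min at room temperature.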

The nature of assay [17]: Caspase-3/7 induction in CHO-K1 cells by small molecules, qHTS assay (AID 1346980). Further: nearly all actives have a fitted effect of over 15% in size. In outline: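 Luminescent Caspase-Glo 3/7 read (30min, room temperature) quantified apoptosis induction. Cells were wild-type CHO-K1, treated with compound for 17hr at 37 C and 5% CO2.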
Assay [18] concerns the target Nuclear receptor subfamily 1 group I member 2 (Rattus norvegicus) (UniProt Q9R1A7). Nature of the assay: Rat pregnane X receptor (rPXR) activation by small molecules, qHTS assay (AID 1346983). Further: nearly all actives have a fitted effect of over 20% in size. The conditions noted are these: rPXR luciferase reporter cells, One-Glo luminescence, 24 h; max activation: stronger effect = higher value. In outline:
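Luminescent readout (One-Glo luciferase, 30 min room temperature) followed 24 hr compound treatment at 37 C of rPXR cells plated 2,000 per well and preincubated 5hr; qHTS format with compounds delivered in DMSO.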

For assay [19], the target named is Nuclear receptor subfamily 1 group I member 2 (Homo sapiens) (UniProt O75469). Nature of the assay: CYP3A4 induction through human pregnane X receptor (PXR) by small molecules, qHTS assay (AID 1346984). Further: nearly all actives have a fitted effect of over 40% in size. In outline: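 Induction measured in HepG2-based DPX-2 cells co-expressing human PXR and a CYP3A4 promoter-driven luciferase. After a 24-hour compound exposure, cells received CYP3A4 luciferin substrate at 3uM final for 3 hours, and light output was then recorded.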
Chain of Nuclear receptor subfamily 1 group I member 2 (Homo sapiens) (O75469 whole entry, looked up): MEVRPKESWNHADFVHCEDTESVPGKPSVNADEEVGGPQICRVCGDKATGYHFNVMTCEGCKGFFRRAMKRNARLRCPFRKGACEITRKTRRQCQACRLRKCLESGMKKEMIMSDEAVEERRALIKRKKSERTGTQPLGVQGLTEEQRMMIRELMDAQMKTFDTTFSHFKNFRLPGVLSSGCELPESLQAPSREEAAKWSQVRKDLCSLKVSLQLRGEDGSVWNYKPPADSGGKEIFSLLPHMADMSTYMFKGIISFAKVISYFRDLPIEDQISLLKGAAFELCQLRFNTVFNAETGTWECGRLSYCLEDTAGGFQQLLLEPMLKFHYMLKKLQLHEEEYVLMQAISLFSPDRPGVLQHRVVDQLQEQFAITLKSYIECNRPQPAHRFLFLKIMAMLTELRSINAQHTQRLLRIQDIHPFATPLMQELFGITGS

Assay [20] has the same target. In words: Human pregnane X receptor (PXR) activation by small molecules, qHTS assay (AID 1346985). Further: nearly all actives have a fitted effect of over 40% in size. Summed up: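 DPX-2 cells (HepG2 co-transfected with a PXR response element and a CYP3A4-promoter luciferase construct) were seeded at 2,000 per well, rested 5 hr at 37C, then exposed to DMSO-dissolved compounds for 24 hr. Activation was read as luciferase luminescence.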

Several values for one entry are separate records, joined by “and”; a condition that tells them apart may be missing. Identical values can stand only once. A number with no mark means an inactive call. Inconclusive results are not listed. Activity calls are given as the source filed them. Unless noted, the call rests on the fitted dose curve; in most records, active means well fitted curve in the direction sought with a large enough effect in the repeat runs; inconclusive means weak or mixed curves; inactive means no such curve, though single readings can be large; an effect the other way counts as inactive or inconclusive.
On the % scale 0 is the no-effect control and ±100 the full control effect.

Chain of Progesterone receptor (Homo sapiens) (P06401 whole entry, looked up): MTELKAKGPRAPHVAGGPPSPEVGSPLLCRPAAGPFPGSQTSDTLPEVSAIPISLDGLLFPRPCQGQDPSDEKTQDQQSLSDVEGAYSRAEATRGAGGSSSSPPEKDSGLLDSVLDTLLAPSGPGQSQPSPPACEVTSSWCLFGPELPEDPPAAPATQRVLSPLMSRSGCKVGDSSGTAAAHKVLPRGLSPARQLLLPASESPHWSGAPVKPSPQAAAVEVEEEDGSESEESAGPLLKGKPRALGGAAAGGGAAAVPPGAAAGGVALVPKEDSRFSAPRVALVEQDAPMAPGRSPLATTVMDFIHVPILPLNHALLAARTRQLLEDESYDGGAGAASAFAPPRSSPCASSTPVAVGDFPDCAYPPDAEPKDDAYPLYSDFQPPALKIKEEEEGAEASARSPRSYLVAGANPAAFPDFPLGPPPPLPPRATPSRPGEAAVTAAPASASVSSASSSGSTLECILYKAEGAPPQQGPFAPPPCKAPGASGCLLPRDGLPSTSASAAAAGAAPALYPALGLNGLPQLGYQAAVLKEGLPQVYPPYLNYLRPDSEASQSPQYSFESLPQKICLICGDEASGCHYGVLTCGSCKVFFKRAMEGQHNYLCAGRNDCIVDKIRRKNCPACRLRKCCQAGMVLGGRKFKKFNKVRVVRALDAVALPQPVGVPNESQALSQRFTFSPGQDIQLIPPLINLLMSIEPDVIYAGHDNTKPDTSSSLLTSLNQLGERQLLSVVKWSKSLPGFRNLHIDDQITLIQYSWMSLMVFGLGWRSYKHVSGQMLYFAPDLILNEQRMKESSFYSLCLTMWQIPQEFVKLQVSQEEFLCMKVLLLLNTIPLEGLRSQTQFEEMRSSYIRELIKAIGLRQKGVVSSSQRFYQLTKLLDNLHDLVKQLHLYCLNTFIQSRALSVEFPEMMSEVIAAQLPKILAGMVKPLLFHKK
Chain of Thyrotropin-releasing hormone receptor (Homo sapiens) (P34981 whole entry, looked up): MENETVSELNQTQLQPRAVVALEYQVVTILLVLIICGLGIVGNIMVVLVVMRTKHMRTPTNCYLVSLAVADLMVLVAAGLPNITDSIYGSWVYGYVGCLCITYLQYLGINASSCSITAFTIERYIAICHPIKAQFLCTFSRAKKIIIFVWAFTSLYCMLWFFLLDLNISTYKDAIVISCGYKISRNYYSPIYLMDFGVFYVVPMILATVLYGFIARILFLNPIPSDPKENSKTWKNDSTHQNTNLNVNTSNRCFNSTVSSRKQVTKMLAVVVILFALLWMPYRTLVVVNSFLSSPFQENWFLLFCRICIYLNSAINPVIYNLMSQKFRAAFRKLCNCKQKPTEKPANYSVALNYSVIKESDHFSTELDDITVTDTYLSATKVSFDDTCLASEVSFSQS
Chain of Thyrotropin receptor (Homo sapiens) (P16473 whole entry, looked up): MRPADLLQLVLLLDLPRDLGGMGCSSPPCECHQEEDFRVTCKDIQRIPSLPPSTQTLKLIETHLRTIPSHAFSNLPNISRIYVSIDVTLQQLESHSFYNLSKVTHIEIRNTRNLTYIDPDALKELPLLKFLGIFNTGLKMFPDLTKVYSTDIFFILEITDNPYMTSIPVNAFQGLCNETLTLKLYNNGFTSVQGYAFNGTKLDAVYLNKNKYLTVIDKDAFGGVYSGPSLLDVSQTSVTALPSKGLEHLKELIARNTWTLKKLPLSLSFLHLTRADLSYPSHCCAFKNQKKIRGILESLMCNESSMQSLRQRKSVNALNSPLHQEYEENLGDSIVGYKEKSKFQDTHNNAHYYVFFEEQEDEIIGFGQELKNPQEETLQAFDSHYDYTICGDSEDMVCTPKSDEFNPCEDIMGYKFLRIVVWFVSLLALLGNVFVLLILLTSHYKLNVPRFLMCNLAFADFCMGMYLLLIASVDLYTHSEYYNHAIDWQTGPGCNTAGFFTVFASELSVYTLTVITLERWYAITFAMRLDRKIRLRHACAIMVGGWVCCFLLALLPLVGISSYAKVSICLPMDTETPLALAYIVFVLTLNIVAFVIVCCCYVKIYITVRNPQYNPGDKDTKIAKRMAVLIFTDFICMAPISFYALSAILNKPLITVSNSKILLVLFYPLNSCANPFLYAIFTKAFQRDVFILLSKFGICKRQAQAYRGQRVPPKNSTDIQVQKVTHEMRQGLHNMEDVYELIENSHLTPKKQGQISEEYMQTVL
Chain of Nuclear receptor subfamily 1 group I member 2 (Rattus norvegicus) (Q9R1A7 whole entry, looked up): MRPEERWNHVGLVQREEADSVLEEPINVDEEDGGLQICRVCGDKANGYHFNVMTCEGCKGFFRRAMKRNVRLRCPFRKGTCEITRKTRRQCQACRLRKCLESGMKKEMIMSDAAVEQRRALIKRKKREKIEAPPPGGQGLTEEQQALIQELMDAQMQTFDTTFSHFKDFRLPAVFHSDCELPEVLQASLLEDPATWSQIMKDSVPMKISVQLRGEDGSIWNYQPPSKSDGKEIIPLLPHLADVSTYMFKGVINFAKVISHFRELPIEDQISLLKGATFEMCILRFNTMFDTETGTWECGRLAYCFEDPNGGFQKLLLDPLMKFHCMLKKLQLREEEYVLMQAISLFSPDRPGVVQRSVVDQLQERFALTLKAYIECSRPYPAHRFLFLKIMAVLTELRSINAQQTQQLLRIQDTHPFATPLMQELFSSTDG

Regarding `CN(C)C=O`, the molecule was classed as inactive in assay [1], in assay [9] and in assay [10]. The Potency result in assay [2], in [3], in assay [4], in assay [5], in assay [6] and in assay [7] was “inactive” in each case. Also, the Potency result in assay [8], in [11], in [12], in assay [13], in assay [14] and in [15] was “inactive” in each case. Also, the Potency entry in assay [16] is “inactive”.

Turning to `COc1ccc(C(=O)c2ccccc2)c(O)c1`, the molecule was classed as inactive in [1], in assay [9], in assay [10] and in assay [17]. In addition, the Potency entry in [2], in assay [3], in [5], in assay [6], in assay [7] and in [8] was “inactive” throughout. The Potency entry in assay [11], in assay [13], in assay [14] and in assay [15] was “inactive” in each case. For the same molecule, the Potency was 30.1 µM (active) in assay [4]; 60.1 µM (active) and 54.5 µM (active) in [16].

For `COc1ccc(O)cc1`, the molecule was classed as inactive in assay [1], in [9], in assay [10] and in [17]. Moreover, the Potency result in assay [2], in assay [3], in assay [4], in assay [5], in assay [6] and in assay [7] was “inactive” in each case. Also, the Potency result in assay [8], in assay [11], in assay [12], in assay [13], in [14] and in assay [15] was “inactive” in each case. Moreover, the Potency entry in assay [16], in [19] and in assay [20] was “inactive” each time. Also, the max activation in [18] is -2.37%.

For `CCc1cc(C(N)=S)ccn1`, the molecule was classed as inactive in [1], in assay [9] and in assay [10]. In addition, the Potency result in assay [2], in assay [3], in assay [4], in assay [5], in assay [6] and in assay [7] was “inactive” each time. Also, the Potency result in assay [8], in [11], in assay [13], in assay [14] and in [15] was “inactive” each time.

For `Cc1c(N(C)CS(=O)(=O)O)c(=O)n(-c2ccccc2)n1C`, the molecule was called inactive in [1], in assay [9] and in assay [10]. For the same molecule, the Potency result in assay [2], in [3], in [4], in assay [5], in [6] and in [7] was “inactive” in each case. In addition, the Potency entry in assay [8], in assay [11], in [12], in [13], in assay [14] and in [15] was “inactive” throughout. Further, the Potency entry in assay [16], in assay [19] and in [20] was “inactive” in each case. In [18], the max activation was -2.23%.

Regarding `CC1(C)O[C@@H]2[C@@H](CO[C@@]3(COS(N)(=O)=O)OC(C)(C)O[C@@H]23)O1`, the outcome in [1], in assay [9] and in assay [10] was inactive. The Potency entry in [2], in assay [3], in [4], in assay [5], in assay [6] and in [7] was “inactive” throughout. The Potency result in assay [8], in assay [11], in assay [13], in assay [14], in assay [15] and in assay [16] was “inactive” in each case. Also, the Potency result in [19] and in [20] was “inactive” each time. For the same molecule, the max activation in assay [18] was -4.73%.

Turning to `O=C(O)CN(CC(=O)O)CC(=O)O`, the molecule was classed as inactive in assay [1], in [9], in assay [10] and in [17]. In addition, the Potency entry in assay [2], in assay [3], in assay [4], in assay [5], in [6] and in assay [7] was “inactive” each time. The Potency entry in assay [8], in assay [11], in assay [13], in assay [14], in assay [15] and in assay [16] was “inactive” in each case.
